Source: the supplement of paper PMC7411054

Legend:
Assay in all cases: phenotypically active (imaging signature differs from DMSO and reproducible) at any of 0.3-9 uM (binary (1 = active, 0 = inactive)); higher = active
Details in all cases: treatment time: 24 h
[1] = system: A549-ACTB-RAB5A
Summary of the method: (§1)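 Live-cell features were measured per well and normalised to solvent control wells after fifteen gene-edited A549, HepG2 and WPMY1 reporter lines had been treated for 24 h at 0.3, 1, 3 or 9 µM in four wells each. A condition was deviating when ≥3 of 4 wells sat beyond the 95th percentile of control Euclidean distances. It was reproducible when the median replicate Pearson correlation exceeded the 95th percentile of non-replicates. Phenotypic activity demanded both.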

[2] = system: A549-CANX-COX4
Summary of the method: as §1

[3] = system: A549-GM130-SQSTM1
Summary of the method: as §1

[4] = system: A549-TP53BP1-CLTA
Summary of the method: as §1

[5] = system: A549-TUBA1B-RELA
Summary of the method: as §1

[6] = system: HepG2-ACTB-RAB5A
Summary of the method: as §1

[7] = system: HepG2-CANX-COX4
Summary of the method: as §1

[8] = system: HepG2-GM130-SQSTM1
Summary of the method: as §1

[9] = system: HepG2-TP53BP1-CLTA
Summary of the method: as §1

[10] = system: HepG2-TUBA1B-RELA
Summary of the method: as §1

[11] = system: WPMY1-ACTB-RAB5A
Summary of the method: as §1

[12] = system: WPMY1-CANX-COX4
Summary of the method: as §1

[13] = system: WPMY1-GM130-SQSTM1
Summary of the method: as §1

[14] = system: WPMY1-TP53BP1-CLTA
Summary of the method: as §1

[15] = system: WPMY1-TUBA1B-RELA
Summary of the method: as §1

Measured: phenotypically active

CC[C@H]1OC(=O)[C@H](C)[C@@H](O[C@H]2C[C@@](C)(OC)[C@@H](O)[C@H](C)O2)[C@H](C)[C@@H](O[C@@H]2O[C@H](C)C[C@H](N(C)C)[C@H]2O)[C@](C)(O)C[C@@H](C)C(=O)[C@H](C)[C@@H](O)[C@]1(C)O [Erythromycin]
inactive: [1] 0 | [2] 0 | [3] 0 | [4] 0 | [5] 0 | [6] 0 | [7] 0 | [8] 0 | [9] 0 | [10] 0 | [11] 0 | [12] 0 | [13] 0 | [14] 0 | [15] 0

C[C@@H]1C(=O)O[C@H]2C[C@@]34[C@H]5C[C@@H](C(C)(C)C)[C@]36[C@@H](OC(=O)[C@@H]6O)O[C@@]4(C(=O)O5)[C@]21O [Ginkgolide A]
inactive: [1] 0 | [2] 0 | [3] 0 | [4] 0 | [5] 0 | [6] 0 | [7] 0 | [8] 0 | [9] 0 | [10] 0 | [11] 0 | [12] 0 | [13] 0 | [14] 0 | [15] 0

CC(C)C(=O)c1c(C(C)C)nn2ccccc12 [Ibudilast]
inactive: [1] 0 | [2] 0 | [3] 0 | [4] 0 | [5] 0 | [6] 0 | [7] 0 | [8] 0 | [9] 0 | [10] 0 | [11] 0 | [12] 0 | [13] 0 | [14] 0 | [15] 0

NC(=O)C(c1ccccc1)(c1ccc(F)cc1)c1ccc(F)cc1 [senicapoc]
inactive: [1] 0 | [2] 0 | [3] 0 | [4] 0 | [5] 0 | [6] 0 | [7] 0 | [8] 0 | [9] 0 | [10] 0 | [11] 0 | [12] 0 | [13] 0 | [14] 0 | [15] 0

O=c1[nH]cnc2ccccc12
inactive: [1] 0 | [2] 0 | [3] 0 | [4] 0 | [5] 0 | [6] 0 | [7] 0 | [8] 0 | [9] 0 | [10] 0 | [11] 0 | [12] 0 | [13] 0 | [14] 0 | [15] 0

COc1ccccc1OCC(O)CN1CCN(CC(=O)Nc2c(C)cccc2C)CC1 (stereo not given) [ranolazine]
inactive: [1] 0 | [2] 0 | [3] 0 | [4] 0 | [5] 0 | [6] 0 | [7] 0 | [8] 0 | [9] 0 | [10] 0 | [11] 0 | [12] 0 | [13] 0 | [14] 0 | [15] 0

NS(=O)(=O)c1cc2c(cc1Cl)NC(C1CC3C=CC1C3)NS2(=O)=O (stereo not given) [cyclothiazide]
inactive: [1] 0 | [2] 0 | [3] 0 | [4] 0 | [5] 0 | [6] 0 | [7] 0 | [8] 0 | [9] 0 | [10] 0 | [11] 0 | [12] 0 | [13] 0 | [14] 0 | [15] 0

CN1C(CSCC(F)(F)F)Nc2cc(Cl)c(S(N)(=O)=O)cc2S1(=O)=O (stereo not given) [polythiazide]
inactive: [1] 0 | [2] 0 | [3] 0 | [4] 0 | [5] 0 | [6] 0 | [7] 0 | [8] 0 | [9] 0 | [10] 0 | [11] 0 | [12] 0 | [13] 0 | [14] 0 | [15] 0

COC(=O)/C=C/c1cccc(N(Cc2ccc(-c3ccc(N(C)C)cc3)cc2)C(=O)C2CCCCC2)c1 [fexaramine]
inactive: [1] 0 | [2] 0 | [3] 0 | [4] 0 | [5] 0 | [6] 0 | [7] 0 | [8] 0 | [9] 0 | [10] 0 | [11] 0 | [12] 0 | [13] 0 | [14] 0 | [15] 0

COc1ccc(CCN(C)CCCN2CCc3cc(OC)c(OC)cc3CC2=O)cc1OC [zatebradine]
inactive: [1] 0 | [2] 0 | [3] 0 | [4] 0 | [5] 0 | [6] 0 | [7] 0 | [8] 0 | [9] 0 | [10] 0 | [11] 0 | [12] 0 | [13] 0 | [14] 0 | [15] 0

COc1ccc(C[C@H](C)NC[C@@H](O)c2ccc(O)c(NC=O)c2)cc1 [formoterol]
inactive: [1] 0 | [2] 0 | [3] 0 | [4] 0 | [5] 0 | [6] 0 | [7] 0 | [8] 0 | [9] 0 | [10] 0 | [11] 0 | [12] 0 | [13] 0 | [14] 0 | [15] 0

CCC[C@H](N[C@@H](C)C(=O)N1[C@H](C(=O)O)C[C@@H]2CCCC[C@@H]21)C(=O)OCC [perindopril]
inactive: [1] 0 | [2] 0 | [3] 0 | [4] 0 | [5] 0 | [6] 0 | [7] 0 | [8] 0 | [9] 0 | [10] 0 | [11] 0 | [12] 0 | [13] 0 | [14] 0 | [15] 0

C[C@]12CC[C@@H]3c4ccc(O)cc4CC[C@H]3[C@@H]1CCC2=O [estrone]
inactive: [1] 0 | [2] 0 | [3] 0 | [4] 0 | [5] 0 | [6] 0 | [7] 0 | [8] 0 | [9] 0 | [10] 0 | [11] 0 | [12] 0 | [13] 0 | [14] 0 | [15] 0

Cc1ccc(-c2csc3ncnc(SCCC(=O)O)c23)cc1
inactive: [1] 0 | [2] 0 | [3] 0 | [4] 0 | [5] 0 | [6] 0 | [7] 0 | [8] 0 | [9] 0 | [10] 0 | [11] 0 | [12] 0 | [13] 0 | [14] 0 | [15] 0

Cc1cccc(Nc2ccccc2C(=O)O)c1C [mefenamic-acid]
inactive: [1] 0 | [2] 0 | [3] 0 | [4] 0 | [5] 0 | [6] 0 | [7] 0 | [8] 0 | [9] 0 | [10] 0 | [11] 0 | [12] 0 | [13] 0 | [14] 0 | [15] 0

CC[N@@+]1(C)[C@@H]2CC[C@H]1C[C@@H](OC(=O)[C@]1(c3ccccc3)CC[C@H](C(=O)O[C@H]3C[C@H]4CC[C@@H](C3)[N@+]4(C)CC)c3ccccc31)C2 [beta- Belladonnine dichloroethylate]
inactive: [1] 0 | [2] 0 | [3] 0 | [4] 0 | [5] 0 | [6] 0 | [7] 0 | [8] 0 | [9] 0 | [10] 0 | [11] 0 | [12] 0 | [13] 0 | [14] 0 | [15] 0

NC(=O)c1cn(Cc2c(F)cccc2F)nn1 [rufinamide]
inactive: [1] 0 | [2] 0 | [3] 0 | [4] 0 | [5] 0 | [6] 0 | [7] 0 | [8] 0 | [9] 0 | [10] 0 | [11] 0 | [12] 0 | [13] 0 | [14] 0 | [15] 0

O=C(O)C(CO)c1ccccc1 (stereo not given) [Tropic acid]
inactive: [1] 0 | [2] 0 | [3] 0 | [4] 0 | [5] 0 | [6] 0 | [7] 0 | [8] 0 | [9] 0 | [10] 0 | [11] 0 | [12] 0 | [13] 0 | [14] 0 | [15] 0

O=C(/C=C/N1C[C@H]2C[C@@H]1CN2c1ccccn1)c1ccccc1O
inactive: [1] 0 | [2] 0 | [3] 0 | [4] 0 | [5] 0 | [6] 0 | [7] 0 | [8] 0 | [9] 0 | [10] 0 | [11] 0 | [12] 0 | [13] 0 | [14] 0 | [15] 0

Cc1ccccc1C(OCCN(C)C)c1ccccc1 (stereo not given) [orphenadrine]
inactive: [1] 0 | [2] 0 | [3] 0 | [4] 0 | [5] 0 | [6] 0 | [7] 0 | [8] 0 | [9] 0 | [10] 0 | [11] 0 | [12] 0 | [13] 0 | [14] 0 | [15] 0

C1CCN2C[C@@H]3C[C@@H](CN4CCCC[C@@H]34)[C@H]2C1 [Sparteine (-)]
inactive: [1] 0 | [2] 0 | [3] 0 | [4] 0 | [5] 0 | [6] 0 | [7] 0 | [8] 0 | [9] 0 | [10] 0 | [11] 0 | [12] 0 | [13] 0 | [14] 0 | [15] 0

OC[C@H]1O[C@@H](Oc2ccc(O)cc2)[C@H](O)[C@@H](O)[C@@H]1O [Arbutin]
inactive: [1] 0 | [2] 0 | [3] 0 | [4] 0 | [5] 0 | [6] 0 | [7] 0 | [8] 0 | [9] 0 | [10] 0 | [11] 0 | [12] 0 | [13] 0 | [14] 0 | [15] 0

Cc1nc2c(O)cccc2c(=O)[nH]1
inactive: [1] 0 | [2] 0 | [3] 0 | [4] 0 | [5] 0 | [6] 0 | [7] 0 | [8] 0 | [9] 0 | [10] 0 | [11] 0 | [12] 0 | [13] 0 | [14] 0 | [15] 0
